Hits are enriched below; roughly 3.6% of the tested compounds scored in any of these assays.
Pf apPOL inh: Pf-apPOL DNA polymerase inhibition. Recombinant Pf-apPOL, molecular beacon fluorescence, 1.5 h. inhibition, % at 10 µM. actives 0.25% (n = 210,000)
mHTT CaM bind: disrupts binding of mutant huntingtin to calmodulin | P42858 | AlphaScreen His-mHTT/GST-CaM binding, luminescence | inhibition, % at 15 µM | actives 3.6% (n = 190,000)
Of the large screens only hits and unclear results are named; the others gave an inactive call. Cut-off read from the data, not from the text of the source: active = inhibition above about 50%; inactive = the rest.

O=S(=O)(NCCSCc1ccc(Cl)c(Cl)c1)c1ccc2c(c1)OCCO2	mHTT CaM bind 51
COCCn1c(C2CCN(C(=O)c3ccc(Cl)s3)C2)nc2cccnc21 (stereo unspecified)	none
COc1ccc(C=C2Oc3c(ccc(O)c3CN3CCCC(C)C3)C2=O)cc1 (stereo unspecified)	none
Cc1ccccc1-n1c(SCC(=O)Nc2ccc(Cl)cc2)nc2[nH]ncc2c1=O	none
O=C(c1nn2c(c1Cl)NC(c1cccs1)CC2C(F)(F)F)N1CCc2ccccc2C1 (stereo unspecified)	mHTT CaM bind 100.0
Cc1cc2[nH]c(C(=O)Nc3ccccc3Cl)c(CN3CCOCC3)c2s1	none
CCn1ccnc(NC2CC2)c1=O	none
Cc1cccc(C)c1Nc1c(-c2ccccn2)nc2ncccn12	mHTT CaM bind 100
CN(C)c1ccc(/C=C2\C(=O)Nc3ccc(Br)cc32)cc1	mHTT CaM bind 99
O=[N+]([O-])c1ccccc1OCCCOc1ncnc2ccccc12	none
O=C(NCc1ccc(N2CCCC2)cc1)c1ccc(N2CCNC(c3ccccc3)C2)nc1 (stereo unspecified)	mHTT CaM bind 79
CC1CCCC(C)N1CC(O)COc1ccc(C23CC4CC(CC(C4)C2)C3)cc1 (stereo unspecified)	mHTT CaM bind 100
CC(=O)NC(c1ccc(C)cc1)c1ccc2cccnc2c1O (stereo unspecified)	mHTT CaM bind 100
O=C(CSc1nc2c(c(=O)n1-c1ccccc1)SCC2)N1CCCCC1	none
COc1cccc(CNc2ccc3c(c2)ncn3-c2ccccc2)c1OC	none
CCc1ccc2cc(-c3ccc(Cl)cc3)cn2c1	mHTT CaM bind 59
C=CCn1cnc2c1c(=O)n(CC(C)C)c(=O)n2-c1ccccc1C	none
CCCN1CCN(c2ncc3c(n2)CCN(Cc2cccc(C)c2)C3)CC1	none
COc1ccc(-c2cc3ccccn3c2)c(OC)c1	mHTT CaM bind 75.0
COc1cc([N+](=O)[O-])ccc1O	none (no result: Pf apPOL inh)
Cc1ccnc(Nc2nc(-c3ccc(Cl)cc3)cs2)c1	none
N#Cc1c(N)nc(SCC(=O)Nc2cccc([N+](=O)[O-])c2)c(C#N)c1-c1cccs1	none
COc1ccc(C2c3c(oc4ccccc4c3=O)C(=O)N2CCN(C)C)cc1OC (stereo unspecified)	none
CCn1c(-c2ccccc2)csc1=Nc1ccc(S(=O)(=O)O)cc1	none
Cc1cc(NC(=O)c2ccccc2)ccc1NC(=O)c1ccccc1	none
Cc1cc(OCC(=O)Nc2ccc(S(=O)(=O)Nc3ncccn3)cc2)cc(C)c1Cl	none
CCOc1ccc(-c2csc(=Nc3ccccc3)n2CCN2CCOCC2)cc1	none
COc1ccc(N2CCN(c3cc(N4CCN(C)CC4)ccc3[N+](=O)[O-])CC2)cc1	mHTT CaM bind 54.4
NC(N)=NC(N)=Nc1cc(-c2cccs2)[nH]n1	none (no result: mHTT CaM bind)
CCC(=O)N1CCCC(COc2ccc(C(=O)NC3CC3)cc2)C1 (stereo unspecified)	none
Cc1ccc(C(=O)N2CC(=O)Nc3ccc(F)cc3C2c2ccc(F)cc2)cc1C (stereo unspecified)	none
Cc1nnnn1-c1nc(-c2ccco2)cc(C(F)(F)F)n1	none
CN1CCN(C(=O)c2cnc(-c3ccccc3)nc2N(C)Cc2ccccc2)CC1	mHTT CaM bind 67.7
FC(F)(F)Oc1ccc(-c2nc(C34CC5CC(CC(C5)C3)C4)cs2)cc1	none (no result: mHTT CaM bind)
CC1C(=O)N(c2ccccc2F)CCN1C(=O)c1ccc(Cl)cc1 (stereo unspecified)	none
CCC(=O)N1c2ccccc2-c2nnc(SC)nc2OC1c1ccc(OC)c(OC)c1OC (stereo unspecified)	none
CS(=O)(=O)N(CC(=O)N1CCCC1)c1cccc([N+](=O)[O-])c1	none
Clc1ccc(OCc2nc(-c3cccc(-c4ccn[nH]4)c3)no2)cc1	none
Cc1ccc(C2CN(C(=O)c3ccccc3C)CC2C(=O)NCc2ccccn2)cc1 (stereo unspecified)	none
O=C1C(=Cc2ccco2)COCC1=Cc1ccco1	none (no result: mHTT CaM bind)
CC(CCc1ccccc1)NC(=O)c1csc(-c2ccncc2)n1 (stereo unspecified)	mHTT CaM bind 79.2
COc1ccc(C2CC(=O)C3=C(C2)Nc2ccccc2NC3c2ccc(N(C)C)cc2)cc1OC (stereo unspecified)	mHTT CaM bind 52
CC(=O)N1CCc2cc(N3CC(C(=O)NCc4cccc(C)c4)CC3=O)ccc21 (stereo unspecified)	none
CN(C)c1ccc(NC(=O)CCC2CCCCC2)cc1	mHTT CaM bind 63.1
COc1ccc(Nc2ccc(C(F)(F)F)cc2[N+](=O)[O-])cc1	mHTT CaM bind 53
CCOc1ccc2nc(SCC(=O)N3CCN(c4ccccc4)CC3)sc2c1	none
COc1ccc2c(c1)c(=O)c1ccccc1n2CC(=O)Nc1ccc(C(F)(F)F)cc1	none
Cc1cc(O)cc2c1C(=O)C(=Cc1ccccc1)O2	none
O=CN1CCn2c3c(c(=O)c4cc(C5CCCCC5)ccc42)CCC31 (stereo unspecified)	mHTT CaM bind 82
COc1ccc(C(C(=O)Nc2ccc3c(c2)OCO3)N(C)C(=O)Cc2c[nH]c3ccccc23)cc1 (stereo unspecified)	mHTT CaM bind 75
CC(C)N1CCC2(CC1)N=C(c1ccc3c(c1)OCO3)CC(c1ccccc1O)N2 (stereo unspecified)	none
NC(=O)c1nn(-c2ccccc2)nc1NC(=O)Cn1nnc(-c2ccc3c(c2)OCO3)n1	none
CCCC(=O)NCc1cccnc1-c1ccccc1	none
CCCC(=O)N1CCc2c(c(-c3nc(Cc4ccccc4)no3)nn2C)C1	none
COc1ccc(-c2c([C@H]3[C@@H]4C=CCC[C@@]4(C)C(=O)N3Cc3ccccc3)ccc3ccccc23)cc1OC	mHTT CaM bind 100
CC1=CC(=NS(=O)(=O)c2ccc(Cl)cc2)C(C)=CC1=O	mHTT CaM bind 65.0
Cc1nc2sccn2c1-c1csc(Nc2ccc([N+](=O)[O-])cc2)n1	none
CCCc1nc2cccnc2n1C1CCN(C(=O)c2ccccn2)C1 (stereo unspecified)	none
COc1ccc(-n2nnnc2CNC(=O)c2ccc(Br)o2)cc1	none
CN(C)C=Nc1c(C#N)cnn1-c1ncnc2sc(-c3ccccc3)cc12	mHTT CaM bind 82.0
O=[N+]([O-])c1ccc(N2N=C(c3ccccc3)CC2c2ccccc2O)cc1 (stereo unspecified)	mHTT CaM bind 99
O=C(O)C1CSCN1C(=O)OCC1c2ccccc2-c2ccccc21 (stereo unspecified)	none (no result: mHTT CaM bind)
Cc1cc(C)cc(OCCNC(=O)COc2ccc3c(c2)OCO3)c1	none
Cc1ccc(-c2csc(Nc3ccccn3)n2)c(C)c1	none
CC(=O)c1ccc(C(=O)Nc2cccc(-c3nc4ccccc4[nH]3)c2)cc1	none
Fc1ccc(CN2CCN(c3ncccn3)CC2)c(F)c1	none
CCC(C)NC(=O)c1csc(-c2ccncc2)n1 (stereo unspecified)	none
Cc1cccc(/C=C/c2ccc3cccc(O)c3n2)c1O	none
COc1ccc(C2=N/C(=C\c3ccccc3[N+](=O)[O-])C(=O)O2)c(Cl)c1	Pf apPOL inh 77.1
CC1CCCN(C(=O)c2cc3c(n2C)CCN(Cc2ccccc2)C3)C1 (stereo unspecified)	mHTT CaM bind 69
CCCC(C(=O)O)N1C(=O)C(=Cc2cccc(OC)c2OC)SC1=S (stereo unspecified)	none
CCn1cc(CCNC(=O)Nc2ccc(OC)cc2)c2cccnc21	none
COCC(=O)N1CCCCC1c1nc(-c2ccncc2)no1 (stereo unspecified)	none
COCC(=O)Nc1ccc(Nc2ccccc2)cc1	none
CCC(C)(C)C1CCc2c(sc(N)c2C#N)C1 (stereo unspecified)	Pf apPOL inh 97 (no result: mHTT CaM bind)
O=C1CC(NCCCN2CCOCC2)C(=O)N1c1ccc(Br)cc1 (stereo unspecified)	mHTT CaM bind 54
